Results: PubChem BioAssay (NCI)
About 83,000 compounds went through this panel and 20% of them were active in at least one assay; those are over-represented in the sample as a whole.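 Cell lines were cultured in 96-well plates, exposed to a single compound concentration, and assessed for percent growth 48 hours later.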 The source made the active and inactive calls. Rule for the calls: active = growth percent below 10; inactive = the rest.

Legend:
Test in all cases: NCI-60 one-dose screen, 48 h (100 = growth as untreated, 0 = no growth, -100 = all killed)
Settings in all cases: 10 µM unless noted
[1] = test system: HCT-15 colon
[2] = test system: HT29 colon
[3] = test system: SNB-75 CNS
[4] = test system: SNB-19 CNS
[5] = test system: U251 CNS
[6] = test system: PC-3 prostate
[7] = test system: SK-MEL-5 melanoma
[8] = test system: UACC-62 melanoma
[9] = test system: LOX IMVI melanoma
[10] = test system: SK-MEL-28 melanoma
[11] = test system: SK-MEL-2 melanoma
[12] = test system: EKVX NSCLC
[13] = test system: SN12C renal
[14] = test system: UO-31 renal
[15] = test system: ACHN renal
[16] = test system: CAKI-1 renal
[17] = test system: A498 renal
[18] = test system: CCRF-CEM leukemia
[19] = test system: MOLT-4 leukemia
[20] = test system: TK-10 renal

Measured: growth

O=C(c1ccc(O)cc1)[C@@H]1CN[C@@]2(C(=O)Nc3ccccc32)[C@H]1c1ccc(F)cc1
inactive: [1] 94.8% | [2] 110% | [3] 103% | [4] 92.8% | [5] 102% | [6] 88.8% | [7] 101% | [8] 86% | [9] 110% | [10] 105% | [11] 104% | [12] 91.9% | [13] 98.6% | [14] 77.3% | [15] 94.5% | [16] 106% | [17] 112% | [18] 99.2% | [19] 90.5%

CCC(CC)N1C(=O)/C(=c2\sc3n(c2=O)NC2C(N=3)N(CC)C(=O)N2CC)c2ccccc21 (configuration not stated)
inactive: [1] 34.5% | [2] 44.7% | [3] 67.9% | [4] 71.4% | [5] 58.9% | [6] 43.9% | [7] 55.6% | [8] 39.9% | [9] 39.3% | [10] 57% | [11] 101% | [12] 59.6% | [13] 56% | [14] 54.4% | [15] 50.4% | [16] 50.8% | [17] 52.3% | [18] 55.3% | [19] 59.8%

CCO/C=N/C1=C(C#N)C(c2ccc(F)cc2)c2sc3c(C)cccc3c2O1 (configuration not stated)
inactive: [1] 11.9% | [4] 18.2% | [5] 21.8% | [6] 14.5% | [8] 12.8% | [10] 56.2% | [11] 42.7% | [12] 44.6% | [13] 17.3% | [14] 27.9% | [15] 23.1% | [16] 28.4% | [18] 21.1% | [19] 23.1%
active: [2] 9.76% | [3] 8.13% | [7] 4.34% | [9] 9.65% | [17] -0.888%

C#CCNC1CCC(c2csc(C#C)n2)=C1C (configuration not stated)
active: [5] 4.13% | [9] -90.7% | [15] -88.2%
inactive: [1] 96.6% | [2] 50.7% | [3] 113% | [4] 90.6% | [6] 80.8% | [7] 90% | [8] 76.8% | [10] 97% | [11] 101% | [12] 24.8% | [13] 65.4% | [14] 44.7% | [16] 58.3% | [17] 118% | [19] 84.7%

C=CC(=O)N1CCC=C(c2cc3c(N[C@H](C)c4ccccc4)ncnc3[nH]2)C1
active: [3] 3.25% | [15] 6.81% | [17] -27.8%
inactive: [1] 73.2% | [2] 66.5% | [4] 77.1% | [5] 84.2% | [6] 68.9% | [7] 85.7% | [8] 68.5% | [9] 57.5% | [10] 91.6% | [11] 89.7% | [12] 28.1% | [13] 29.3% | [14] 20.5% | [16] 14.4% | [19] 93.4%

C=C=COc1cccc(/C(N)=N/C(N)=N/c2nc3ccccc3s2)c1
inactive: [1] 83.6% | [2] 107% | [3] 85.6% | [4] 97.5% | [5] 80.5% | [6] 30.3% | [7] 98.5% | [8] 94.2% | [9] 37.7% | [10] 64% | [11] 104% | [12] 55.8% | [13] 66.7% | [14] 31.2% | [16] 36.9% | [17] 79.7% | [18] 32% | [19] 47.4%

COc1ccc(C2CC(c3ccc(Nc4nc(NCCO)nc(N5CCOCC5)n4)cc3)=Nc3c(N)nc(N)nc3N2)cc1 (configuration not stated)
inactive: [1] 100% | [2] 102% | [3] 86.4% | [4] 102% | [5] 95.5% | [6] 105% | [7] 96.2% | [8] 104% | [9] 103% | [10] 108% | [11] 107% | [12] 107% | [13] 96.9% | [14] 93.7% | [16] 94.3% | [17] 87.9% | [18] 105% | [19] 102%

O=C(CCn1c[n+](CC(=O)c2ccc(F)cc2)c2ccccc21)Nc1cccc2cccnc12
inactive: [1] 106% | [2] 58.6% | [3] 75.6% | [4] 71.1% | [5] 79.3% | [6] 63.4% | [7] 33.4% | [8] 55.7% | [9] 84.6% | [10] 60.1% | [11] 81.7% | [12] 89.5% | [13] 94% | [14] 88.9% | [15] 95.7% | [16] 99.9% | [17] 130% | [19] 65.2%

C=CCN(C)S(=O)(=O)/N=C1\NC(=O)NC1=C(Cl)Cl
active: [1] -77.2% | [2] 5.89% | [5] -10.2% | [9] -88.3% | [10] -83.6% | [13] -22.5% | [15] -96.7% | [16] 2.82% | [18] -27.1% | [19] -19.7%
inactive: [3] 100% | [4] 58.4% | [6] 47% | [7] 91.6% | [8] 32.9% | [11] 90% | [12] 62.8% | [14] 92.5% | [17] 97.6%

O=c1c2ccccc2nc(COc2ccccc2)n1NS(=O)(=O)c1ccc(Cl)cc1
inactive: [1] 54.4% | [2] 80% | [3] 36.9% | [4] 79.8% | [5] 87.8% | [6] 82.7% | [7] 94.5% | [8] 76.9% | [9] 83.6% | [10] 87.1% | [11] 74.7% | [13] 76.6% | [14] 62.7% | [20] 153% | [15] 92.8% | [16] 73.1% | [17] 63.3% | [18] 97% | [19] 69.5%

COc1cc(OC)cc(C(=O)Nc2sc3c(c2C(N)=O)CCC(=O)C3)c1
inactive: [1] 10.9% | [2] 39.6% | [3] 47.9% | [4] 25.1% | [5] 10.3% | [7] 63.1% | [8] 20.4% | [9] 22.1% | [10] 48% | [11] 86.8% | [13] 50.9% | [14] 67.5% | [20] 66.5% | [15] 38.6% | [16] 10.6% | [17] 82.6%
active: [6] 8.96% | [18] 8.55%

COc1cc(-c2nc(-c3ccccc3)[nH]c2-c2ccnc(NCCCNS(=O)(=O)c3cccc(F)c3)n2)ccc1Cl
inactive: [1] 25.7% | [2] 23.1% | [3] 77.4% | [4] 66.3% | [5] 44.5% | [6] 25.2% | [7] 34.2% | [8] 44.1% | [9] 35.5% | [10] 55% | [11] 43.5% | [13] 57.7% | [14] 35.9% | [20] 72.3% | [15] 32.8% | [16] 42.9% | [17] 70.4% | [18] 24.6% | [19] 19.6%

CCNC(=O)N1CCc2cc(OC)c(OCCc3ccc(OC)nc3)cc2C1c1ccc(OC)cc1C (configuration not stated)
active: [2] 5.66% | [9] 7.09%
inactive: [1] 14% | [3] 25.9% | [4] 34.5% | [5] 26.2% | [6] 37.8% | [7] 23.6% | [8] 22.7% | [10] 43.9% | [11] 30.1% | [12] 61.8% | [13] 44.8% | [14] 40.3% | [16] 33.7% | [17] 14.1% | [18] 39.3% | [19] 25.8%

Oc1ccc(CSc2nnc(-c3ccc(Cl)cc3)n2-c2ccccc2)c2cccnc12
inactive: [1] 14.4% | [2] 92.7% | [3] 16.6% | [4] 13.3% | [6] 19.1% | [9] 29.5% | [10] 42.4% | [11] 35.2% | [13] 33.2% | [20] 28.2% | [15] 30.5% | [16] 48.7% | [17] 50.2% | [18] 20.8% | [19] 28.5%
active: [5] 3.32% | [7] 5.67% | [8] 9.41% | [14] 0.657%

CN(C)CCCOc1ccc2c(c1)CN(C(=O)c1cc(C(=O)N3Cc4cccc(F)c4C3)ccc1O)C2
inactive: [1] 88.5% | [2] 106% | [3] 95% | [4] 101% | [5] 98.4% | [6] 102% | [7] 98.2% | [8] 96.3% | [9] 91.8% | [10] 104% | [11] 117% | [12] 103% | [13] 99.4% | [14] 95.3% | [15] 106% | [16] 95.8% | [17] 97.1% | [18] 98.1% | [19] 97.5%

COc1cc2oc(-c3cccc(N)c3)cc(=O)c2c(OC)c1OC
inactive: [1] 101% | [2] 109% | [3] 97.8% | [4] 97.8% | [5] 103% | [6] 98.7% | [7] 98.8% | [8] 93.5% | [9] 111% | [10] 108% | [11] 102% | [13] 96.6% | [14] 80.6% | [20] 96.9% | [15] 103% | [16] 83.5% | [17] 101% | [18] 102% | [19] 106%
